High-throughput results deposited in PubChem BioAssay by several laboratories.
In the library only some 1.7% were active in any assay of this set; here they are far more common.
Neddylation inh = blocks human cullin neddylation | P61081+Q13564 | TR-FRET cullin neddylation, biochemical | inhibition, % at 25 µM | 360,000 tested, 0.58% active; in the data active means inhibition above about 36%
SUMO1 PPI mod = alters human SUMO1 binding to SIM partners | P63165 | AID 602429 | 360,000 tested, 0.33% active | inhibition, % at 20 µM | SUMO1 binding to a labelled peptide, TR-FRET, 1 h; in the data active means inhibition above about 37%
Target sequence (P63165 whole entry, looked up): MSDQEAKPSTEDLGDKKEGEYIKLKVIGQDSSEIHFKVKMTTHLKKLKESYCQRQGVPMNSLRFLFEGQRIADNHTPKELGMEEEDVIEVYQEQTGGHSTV
ATG4B inhibitor = blocks human ATG4B protease cleavage of LC3 substrate; Q9Y4P1; ATG4B cleavage of LC3-PLA2, NBD-HPC fluorescence, 1 h; inhibition, % at 8.33 µM; 340,000 tested, 0.51% active
Rin1-Abl PPI inh = human Rin1-Abl interaction inhibition; inhibition, % at 7.35 µM; P00519+Q13671; TR-FRET Rin1/Abl binding, biochemical; 360,000 tested, 0.4% active; in the data active means inhibition above about 5%, passing the limit was not always enough
Neddyl inh conf = cullin neddylation inhibition, confirmation; AID 652217; calls only at 25 µM; 1,800 tested, 13% active; shares compounds with Neddylation inh; TR-FRET cullin neddylation biochemical assay;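 further: neddylation substrate is the cullin 1 ring ligase complex with SKP2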
Each line names hits and unclear results; the compound was inactive in the other large screens (follow-up assays come after a bar, where shown). Unless noted, no stated cut-off is given here; in the data, active means inhibition above about 40%; inactive means the rest.

Oc1ccccc1/C=N/NC(=S)NCCc1ccccc1	Neddylation inh 42.1 | Neddyl inh conf inactive
O=C(N/N=C/c1ccc(N2CCOCC2)cc1)C1CC1	Neddylation inh 42 | Neddyl inh conf inactive
CCOC(=O)N1CCC(N2C(=O)c3ccccc3C2Nc2cc(OC)c(OC)c(OC)c2)CC1 (centres undefined)	none
CN(C)CCSc1nc(N)c2c3c(sc2n1)CN(C)CC3	Neddylation inh 39 | Neddyl inh conf inactive
CC(=O)c1sc(-c2ccc(F)cc2)cc1NS(=O)(=O)c1ccccc1	Neddylation inh 41 | Neddyl inh conf inactive
COc1ccc(/C=N\NC(=O)c2ccc(-c3ccccc3)cc2)cc1COC(C)=O	Neddylation inh 46.5 | Neddyl inh conf inactive
O=c1cc(CN2CCCCC2)c2ccccc2o1	none (no result: ATG4B inhibitor)
CCc1ccc(/C=C2/SC(=S)N(CCC(=O)Nc3ccc(C(=O)O)cc3)C2=O)cc1	SUMO1 PPI mod 85 (no result: ATG4B inhibitor)
O=C(NC(Cc1c[nH]c2ccccc12)C(=O)Nc1ccc(OC(F)(F)F)cc1)c1cccs1 (centres undefined)	none
CCOC(=O)c1cccc(Nc2ncnc3ccc(C)cc23)c1	Neddylation inh 40.0 | Neddyl inh conf inactive
Cc1nc(C(=O)NCCO)cc2c1[nH]c1ccccc12	none
CCc1ccc(S(=O)(=O)c2n[nH]n3c2nc(=O)c2ccccc23)cc1	Neddylation inh 45.8 | Neddyl inh conf inactive
NC(=O)c1c(NC(=O)c2ccc(N3C(=O)CCC3=O)cc2)sc2c1CCCC2	none
COc1ccc(Nc2cc3n(c(=O)n2)CCc2cc(OC)c(OC)cc2-3)cc1	Neddylation inh 47.2
O=C(Cn1nnc(-c2cc(C(F)(F)F)cc(C(F)(F)F)c2)n1)NNC(=S)Nc1ccc(Cl)cc1	Neddylation inh 58.9 | Neddyl inh conf inactive
COc1ccc2nc3ccccc3[n+]([O-])c2c1	Neddylation inh 47
C[C@H]1CN(S(=O)C(C)(C)C)[C@H](CCO)/C1=C\c1ccccc1 (some centres undefined)	none
CCCNC(=O)c1c(N)n(-c2ccc3c(c2)OCO3)c2nc3ccccc3nc12	none
CC(C)OCCCNc1ncnc2c1[nH]c1ccccc12	Neddylation inh 38
CCCCOCCCNC(=O)C[C@@H]1C[C@@]2(C(=O)OC)CCCCC=C2N(CCc2ccc(OC)c(OC)c2)C1=O	none (no result: ATG4B inhibitor, Rin1-Abl PPI inh)
COc1ccc(C2(C)NC(=O)N(CC(=O)Nc3ccc4[nH]c(=O)[nH]c4c3)C2=O)cc1 (centres undefined)	none
C=CCNC(=S)N/N=C/c1ccc(N(CC)Cc2ccccc2)cc1	Neddylation inh 56
CC(C)(C)OC(=O)NCCc1onc(-c2ccccc2F)c1C(=O)O	none (no result: ATG4B inhibitor)
CC1(C(=O)NCC2CC2)CCN1C(=O)C1(c2ccccc2)CC1 (centres undefined)	none (no result: ATG4B inhibitor)
COc1ccc(OC)c(C(=O)COC(=O)COc2ccccc2F)c1	none
O=C1c2cccnc2-c2ncccc21	none
CCOC(=O)C1=C(C)N=c2s/c(=C\c3ccc(OCC(=O)O)cc3)c(=O)n2C1c1ccccc1 (centres undefined)	none
Cn1c(C(=O)Nc2ccc3c(c2)OCO3)cc2c(=O)n(C)c3ccccc3c21	none (not shown: Neddylation inh)
COc1cccc(-c2ccc(C#N)c(OC(=O)c3ccc(Cl)cc3)n2)c1	Neddylation inh 41.3 | Neddyl inh conf inactive
COc1ccc(NC(=O)C2(C)CCN2CCc2ccccc2)cc1OC (centres undefined)	none (no result: ATG4B inhibitor)
Cc1ccc(OCc2cc(C(=O)N(C)C3CCCc4ccccc43)no2)cc1C (centres undefined)	none (no result: ATG4B inhibitor)
N#CC1=C(N)Oc2c(ccc3cccnc23)C1c1cccnc1 (centres undefined)	Neddylation inh 47.7 | Neddyl inh conf inactive
COC(=O)C1=CN(c2ccc(N3CCOCC3)cc2)C(N)=C(C#N)C1c1ccc(-c2ccccc2)cc1 (centres undefined)	none (no result: ATG4B inhibitor, Rin1-Abl PPI inh)
CCN1CCN(Cc2ccc(NC(=O)c3ccc(C)c(/C=C/c4cnc(Nc5cc(N6CCNCC6)nc(C)n5)cn4)c3)cc2C(F)(F)F)CC1	SUMO1 PPI mod 87 (not shown: Neddylation inh)
COc1cc(C)ccc1S(=O)(=O)NC(=O)C1(C)CCN1C(=O)COc1ccc(Cl)cc1 (centres undefined)	none (no result: ATG4B inhibitor)
CC(CCc1ccccc1)NC(=O)COC(=O)c1cccc(N(C)C)c1 (centres undefined)	Neddylation inh 46.5 | Neddyl inh conf inactive
CCOc1cc(C2NC(=O)c3ccccc3O2)ccc1OC(C)C (centres undefined)	Neddylation inh 45 | Neddyl inh conf inactive
COc1ccccc1Oc1nnnn1-c1ccc(C(N)=O)cc1	none
Cc1ccc(C(=O)Nc2ccc3c(c2)C(=O)N(CC2CCCO2)C3=O)cc1 (centres undefined)	Neddylation inh 61
